Measured values published in the supplement of paper PMC11219838.
A number with no mark means an inactive call.

The molecules below were run on Caenorhabditis elegans L1 (N2) (assay: survival and reproduction score of C. elegans L1 (0: 0-10 living worms, 1: 11-20, 2: 21-50, 3: >50, 4: overgrown) (score 0-4); higher = more worms, less nematicidal, active = 1 or less; extreme values may be limits of the assay). Settings: 60 µM; 6 days; temperature: 20 °C.
In short: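 In liquid NGM with E. coli HB101, approximately 20 synchronized C. elegans N2 L1s per 96-well well were exposed to compound at 60 µM final (0.6% v/v DMSO) for 6 days at 20 °C with shaking at 200 rpm in sealed plates. Survival and reproduction were judged under a dissection microscope as an ordinal rating of living worms per well. Ratings went from 0 (0–10 worms) to 4 (overgrown, starved) and were averaged over two biological replicates.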

`Cn1c(SCc2ccc(Cl)cc2)nnc1-c1ccco1` and `COc1ccccc1-c1nnc(SCc2ccc(C#N)cc2)o1` are the same in “survival and reproduction score” value: 4 for the first, 4 for the second.

`O=C(CSc1nnc(-c2ccccc2Cl)o1)Nc1ccccn1` and `O=C(CSc1nnc(-c2ccccc2Cl)o1)NCc1ccccc1` are the same in “survival and reproduction score” value: 4 for the first, 4 for the second.

Compared with `COc1cccc(-c2noc(COc3cccc(C)c3)n2)c1`, `Cc1cccc(-c2noc(-c3cc(Cl)ccc3Cl)n2)c1` is lower in “survival and reproduction score” value: 4 for the first, 2 for the second.

`O=C(CSc1nnc(-c2ccccc2)o1)Nc1cccc(Br)c1` and `O=C(CSc1nnc(-c2ccccc2)o1)NC1CC2CCC1C2` (stereo not given) are the same in “survival and reproduction score” value: 4 for the first, 4 for the second.

`COc1ccc(-c2noc(COc3ccc(C4CCCCC4)cc3)n2)cc1` and `COc1ccc(CC(=O)Nc2ccc(-c3noc(-c4ccc(F)cc4)n3)cc2)cc1` are the same in “survival and reproduction score” value: 4 for the first, 4 for the second.

`O=C(CSc1nnc(-c2cccc(Br)c2)o1)N1CCCCC1` and `COc1ccc(-c2nnc(SCc3ccc(Cl)cc3Cl)o2)cc1` are the same in “survival and reproduction score” value: 4 for the first, 4 for the second.

First: Cc1cc(OC(C)c2nc(-c3ccccn3)no2)ccc1Cl (stereo not given)
Second: Cc1ccc(-c2nc(-c3ccccc3)no2)cc1C
The “survival and reproduction score” value of the first is lower: 2 for the first, 4 for the second.

`CCOc1cc(-c2nc(-c3ccc(OC)cc3)no2)cc(OCC)c1OCC` and `CC(Sc1nnc(-c2ccc(C(C)(C)C)cc2)o1)C(=O)Nc1nccs1` (stereo not given) are the same in “survival and reproduction score” value: 4 for the first, 4 for the second.

With `COc1cccc(-c2nc(-c3ccc(Br)cc3)no2)c1` the “survival and reproduction score” value was 0 (active).
For `Fc1ccccc1-c1nc(-c2ccc(Cl)cc2)no1`, the “survival and reproduction score” value was 1 (active).
`COc1ccc(CSc2nnc(-c3ccc(Cl)cc3Cl)o2)cc1` was tested, and the “survival and reproduction score” value was 0 (active).
For `Clc1cccc(-c2nc(-c3ccncc3)no2)c1`, the “survival and reproduction score” value was 0 (active).
